According to PubChem BioAssay (EPA / NIEHS):
Values joined by “and” are separate entries in the source; they are usually repeats but may differ in a detail not shown here. Equal values may be shown once. The source holds several records for some structures; these can differ, active in one and inactive in another. Active and inactive are the calls of the source. The calls were made as follows: active = hit-call score of the fitted dose curve at least 0.9, where 1 is the maximum; inactive = score below 0.9.

Tests used:
[1] = ATG_PBREM_CIS: Attagene CIS-FACTORIAL HepG2 Assay for human Phenobarbital-responsive Enhancer Module (PBREM) (AID 2282955); details: HepG2 PBREM cis-reporter, Attagene multiplexed transcription; actives raise or lower the signal
Summary of the method: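 Endogenous transcription factor activity was read from reporter transcripts in transiently transfected human HepG2 liver cells after 24 h dosing. RT-PCR products were fluorescently labelled, HpaI-cut and sized by capillary electrophoresis; activity fitted bidirectionally against DMSO baseline.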

[2] = molecular target: Paired box protein Pax-6 (Homo sapiens) (UniProt P26367); assay: ATG_Pax6_CIS: Attagene CIS-FACTORIAL HepG2 Assay for human Paired Box 6 (PAX6) (AID 2282956); details: HepG2 CIS-FACTORIAL PAX6 reporter transcription, RNA readout; actives raise or lower the signal
Summary of the method: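 Multiplexed cis-reporter HepG2 system; 24 h treatment; reporter mRNA read by RT-PCR/CE fluorescence; bidirectional fit vs DMSO.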

[3] = ATG_PXRE_CIS: Attagene CIS-FACTORIAL HepG2 Assay for human Pregnane X Receptor Element (PXRE) (AID 2282957); details: HepG2 Attagene CIS-FACTORIAL PXRE reporter, mRNA; actives raise or lower the signal
Summary of the method: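 Transfect HepG2 with MRTUs (cis promoter elements); dose chemical, incubate 24 h; isolate RNA, RT with oligo(dT), PCR, 6-FAM label, HpaI cut, CE. Gain/loss fit vs DMSO.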

[4] = ATG_RORE_CIS: Attagene CIS-FACTORIAL HepG2 Assay for human RAR-related Orphan Receptor Element (RORE) (AID 2282959); details: HepG2 Attagene cis-factorial RORE reporter, mRNA; actives raise or lower the signal
Summary of the method: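 RORE reporter transcripts reflecting endogenous factor activity were read after 24 h compound exposure of transfected HepG2 cells, using reverse transcription, PCR, fluorescent labelling and capillary electrophoresis sizing. Gain or loss fitted against DMSO.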

[5] = ATG_Sox_CIS: Attagene CIS-FACTORIAL HepG2 Assay for human SRY-box transcription factor (SOX) (AID 2282960); details: HepG2 Attagene cis-factorial SOX reporter, mRNA; actives raise or lower the signal
Summary of the method: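 Reporter transcripts, measured by RT-PCR and capillary electrophoresis of labelled fragments, report endogenous SOX transcription factor activity. Transiently transfected human HepG2 cells receive chemical for 24 h; changes in either direction are fitted relative to DMSO.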

[6] = molecular target: Transcription factor Sp1 (Homo sapiens) (UniProt P08047); assay: ATG_Sp1_CIS: Attagene CIS-FACTORIAL HepG2 Assay for human Specificity Protein 1 (Sp1) (AID 2282961); details: HepG2 Sp1 cis-reporter transcription, actives raise or lower the signal
Summary of the method: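 Read-out is reporter transcript level, measured by RT-PCR and fluorescent capillary electrophoresis after 24 h chemical treatment. System: transiently transfected HepG2 cells reporting endogenous transcription factor activity; gain or loss fitted against DMSO baseline.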

[7] = ATG_SREBP_CIS: Attagene CIS-FACTORIAL HepG2 Assay for human Sterol Regulatory Element Binding (SREBP) (AID 2282962); details: HepG2 Attagene cis-factorial SREBP reporter, mRNA; actives raise or lower the signal
Summary of the method: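 mRNA induction of transfected cis-promoter reporters in HepG2 cells, 24 h post-dose. Detection: RT-PCR with 6-FAM-labelled products, HpaI digest, capillary electrophoresis. DMSO served as negative control and baseline.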

[8] = molecular target: Signal transducer and activator of transcription 3 (Homo sapiens) (UniProt P40763); assay: ATG_STAT3_CIS: Attagene CIS-FACTORIAL HepG2 Assay for human Signal Transducer and Activator of Transcription 3 (STAT3) (AID 2282963); details: HepG2, Attagene cis-factorial STAT3 reporter transcription; actives raise or lower the signal
Summary of the method: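 Endogenous STAT3-responsive cis-element activity was read in transiently transfected HepG2 cells after 24 h treatment. Reporter transcripts were quantified via RT-PCR and capillary electrophoresis, with DMSO as negative control and bidirectional curve fitting.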

[9] = ATG_TA_CIS: Attagene CIS-FACTORIAL HepG2 Assay for human TA Basal Promoter (AID 2282964); details: HepG2 Attagene CIS-factorial TA basal promoter reporter; actives raise or lower the signal
Summary of the method: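 Multiplexed mRNA reporter assay, HepG2, 24 h. Reporter cDNA amplified, 6-FAM primer-extended, HpaI-cut, CE-sized; DMSO = negative control and baseline.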

Measured: AC50

Paired box protein Pax-6 (Homo sapiens), sequence (P26367 whole entry, looked up): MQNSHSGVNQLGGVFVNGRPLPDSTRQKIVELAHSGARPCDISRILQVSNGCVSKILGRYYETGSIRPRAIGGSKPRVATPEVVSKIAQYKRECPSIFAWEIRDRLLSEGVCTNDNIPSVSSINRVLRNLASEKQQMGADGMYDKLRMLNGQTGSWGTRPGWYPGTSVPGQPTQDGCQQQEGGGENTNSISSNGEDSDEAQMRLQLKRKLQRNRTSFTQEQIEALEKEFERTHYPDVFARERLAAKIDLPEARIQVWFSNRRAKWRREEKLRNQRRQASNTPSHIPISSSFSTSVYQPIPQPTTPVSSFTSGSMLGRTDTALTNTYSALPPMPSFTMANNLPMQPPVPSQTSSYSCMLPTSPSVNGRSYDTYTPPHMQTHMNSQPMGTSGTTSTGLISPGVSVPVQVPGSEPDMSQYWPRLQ
Transcription factor Sp1 (Homo sapiens), sequence (P08047 whole entry, looked up): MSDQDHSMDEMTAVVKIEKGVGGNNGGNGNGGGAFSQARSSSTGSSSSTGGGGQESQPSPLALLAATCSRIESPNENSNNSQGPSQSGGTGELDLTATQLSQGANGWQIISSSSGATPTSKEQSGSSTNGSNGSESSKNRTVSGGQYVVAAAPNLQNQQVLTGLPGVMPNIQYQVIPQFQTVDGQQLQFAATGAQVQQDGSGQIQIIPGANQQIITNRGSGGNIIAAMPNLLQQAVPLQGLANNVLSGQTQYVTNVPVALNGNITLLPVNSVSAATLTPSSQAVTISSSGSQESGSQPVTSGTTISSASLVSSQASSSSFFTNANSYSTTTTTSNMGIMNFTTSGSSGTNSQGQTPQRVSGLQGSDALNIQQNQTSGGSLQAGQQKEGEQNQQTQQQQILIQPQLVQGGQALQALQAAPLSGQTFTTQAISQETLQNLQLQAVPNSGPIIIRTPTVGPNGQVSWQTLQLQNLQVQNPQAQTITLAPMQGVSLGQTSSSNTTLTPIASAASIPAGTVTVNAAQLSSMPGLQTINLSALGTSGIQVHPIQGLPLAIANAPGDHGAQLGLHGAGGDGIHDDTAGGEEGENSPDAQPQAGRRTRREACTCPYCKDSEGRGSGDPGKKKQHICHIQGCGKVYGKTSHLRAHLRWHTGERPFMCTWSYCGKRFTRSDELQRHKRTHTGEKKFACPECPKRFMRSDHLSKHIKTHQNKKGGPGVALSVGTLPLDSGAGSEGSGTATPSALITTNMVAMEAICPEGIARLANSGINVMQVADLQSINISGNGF
Signal transducer and activator of transcription 3 (Homo sapiens), sequence (P40763 whole entry, looked up): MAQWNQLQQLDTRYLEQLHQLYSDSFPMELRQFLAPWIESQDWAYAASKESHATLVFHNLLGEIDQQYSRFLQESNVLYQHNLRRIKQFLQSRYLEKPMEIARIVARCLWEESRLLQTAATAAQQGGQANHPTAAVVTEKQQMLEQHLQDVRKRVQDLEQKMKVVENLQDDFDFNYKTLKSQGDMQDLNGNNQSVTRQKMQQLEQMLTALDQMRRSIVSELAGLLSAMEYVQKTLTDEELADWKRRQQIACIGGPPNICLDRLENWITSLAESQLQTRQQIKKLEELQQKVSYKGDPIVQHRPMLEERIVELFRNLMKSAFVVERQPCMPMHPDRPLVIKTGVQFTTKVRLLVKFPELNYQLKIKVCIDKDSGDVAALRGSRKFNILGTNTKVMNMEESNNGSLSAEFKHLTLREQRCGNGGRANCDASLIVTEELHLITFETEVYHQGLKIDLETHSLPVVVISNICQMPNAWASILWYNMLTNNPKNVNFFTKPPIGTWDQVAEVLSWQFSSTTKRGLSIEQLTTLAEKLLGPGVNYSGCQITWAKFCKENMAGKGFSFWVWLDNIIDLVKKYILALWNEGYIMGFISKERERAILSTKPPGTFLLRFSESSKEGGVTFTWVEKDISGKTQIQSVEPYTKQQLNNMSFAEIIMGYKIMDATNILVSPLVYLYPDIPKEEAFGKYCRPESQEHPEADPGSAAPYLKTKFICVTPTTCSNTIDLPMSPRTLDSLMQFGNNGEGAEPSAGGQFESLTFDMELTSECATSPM

C#CCOS(=O)OC1CCCCC1Oc1ccc(C(C)(C)C)cc1 (stereo unspecified)
active: [1] 1.39 µM | [3] 0.661 µM | [4] 2.4 µM | [5] 4.22 µM
inactive: [2] | [6] | [7] | [8] | [9]

CCNc1nc(Cl)nc(NC(C)C)n1
inactive: [2] | [4] | [5] | [6] | [7] | [8] | [9]
active: [3] 27.4 µM [middle of 4 runs]

Cc1c(F)c(F)c(COC(=O)C2C(/C=C(\Cl)C(F)(F)F)C2(C)C)c(F)c1F (stereo unspecified)
inactive: [2] | [5] | [6] | [7] | [8] | [9]
active: [3] 13.8 µM

CC(C)Oc1cc(-n2nc(C(C)(C)C)oc2=O)c(Cl)cc1Cl
active: [1] 0.427 µM | [3] 0.284 µM
inactive: [2] | [4] | [5] | [6] | [7] | [8] | [9]

CC(C)(C)c1ccc(CSc2cnn(C(C)(C)C)c(=O)c2Cl)cc1
inactive: [2] | [5] | [7] | [8] | [9]
active: [1] 0.527 µM | [3] 2.14 µM | [4] 1.88 µM | [6] 0.0129 µM

N#Cc1cc(Br)c(O)c(Br)c1
active: [3] 18.4 µM | [4] 50 µM
inactive: [1] | [2] | [5] | [6] | [7] | [8] | [9]

COC(=O)c1ccccc1C(=O)OC
inactive: [1] | [2] | [4] | [5] | [6] | [7] | [8] | [9]
active: [3] 32.8 µM

Cc1cc(Cl)ccc1OCC(=O)O
inactive: [1] | [2] | [3] | [4] | [5] | [6] | [7] | [8] | [9]

COC(=O)C(C)Oc1ccc(Oc2ccc(Cl)cc2Cl)cc1 (stereo unspecified)
active: [3] 23 µM and 16.9 µM and 22 µM
inactive: [1] | [2] | [4] | [5] | [6] | [7] | [8] | [9]

CCOP(=S)(OCC)SCn1c(=O)oc2cc(Cl)ccc21
active: [1] 7.17 µM | [3] 2.21 µM
inactive: [2] | [4] | [5] | [6] | [7] | [8] | [9]

Cc1ccc(-c2c(Cl)nc(C#N)n2S(=O)(=O)N(C)C)cc1
active: [1] 11.9 µM | [3] 3.08 µM | [4] 16.3 µM | [6] 11.9 µM
inactive: [2] | [5] | [7] | [8] | [9]

CC(Oc1ccc(Cl)cc1Cl)C(=O)O (stereo unspecified)
active: [3] 79.7 µM
inactive: [2] | [4] | [5] | [6] | [7] | [8] | [9]

CNC(=O)ON=CC(C)(C)SC
inactive: [1] | [2] | [3] | [4] | [5] | [6] | [7] | [8] | [9]

CCc1nn(C)c(C(=O)NCc2ccc(C(C)(C)C)cc2)c1Cl
active: [1] 1.39 µM | [3] 3.17 µM
inactive: [2] | [4] | [5] | [6] | [7] | [8] | [9]

O=C(O)c1nc(Cl)ccc1Cl
inactive: [2] | [3] | [4] | [5] | [6] | [7] | [8] | [9]

O=C(O)COc1nc(Cl)c(Cl)cc1Cl
active: [3] 59.9 µM
inactive: [1] | [2] | [4] | [5] | [6] | [7] | [8] | [9]

C=CC1(C)OC(=O)N(c2cc(Cl)cc(Cl)c2)C1=O (stereo unspecified)
active: [3] 17.3 µM and 31.1 µM and 33 µM
inactive: [2] | [3] | [4] | [5] | [6] | [7] | [8] | [9]

CCCCC(CC)COC(=O)c1ccccc1C(=O)OCC(CC)CCCC (stereo unspecified)
active: [3] 9.84 µM
inactive: [1] | [2] | [4] | [5] | [6] | [7] | [8] | [9]

N#CC(CCc1ccc(Cl)cc1)(Cn1cncn1)c1ccccc1 (stereo unspecified)
inactive: [1] | [2] | [4] | [5] | [6] | [8]
active: [3] 1.5 µM | [7] 8.22 µM | [9] 16.9 µM
